EBV LMP1 NFkB – EBV LMP1-driven NF-kappaB luciferase reporter inhibitors, primary screen, cell-based, luminescence, single point. inhibition, % at 12.5 µM. LMP1-induced NF-kappaB luciferase reporter cells. 350,000 tested, 0.69% active; in the data active = inhibition above about 41%;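 note: 0% = neutral control wells and 100% = reference inhibitor control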
HSF1 activator – HSF-1 activators, primary screen, NIH3T3-HGL cells, MG132 stress, luminescence, single point | 300,000 tested, 1.7% active | AID 504408, 2011 | NIH3T3-HGL HSF-1 luciferase reporter, 8 h; 100% = twice DMSO control signal | activation, % at 9 µM;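 active = mean replicate activation of at least 50% with a set share of replicates each reaching 50%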;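 note: 0% = median of the neutral control wells and 100% = twice that signal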
HSF1 inhib – HSF1 inhibitors in luciferase reporter cells, primary screen, cell-based, NIH3T3, luminescence; activity change, negative = inhibition, % at 7.5 µM (by protocol); 300,000 tested, 0.77% active; AID 2098, 2009; NIH3T3-HGL HSE-luciferase, MG132-induced, luminescence 8 h; active compounds read low;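 active = more than half of replicate wells show activity change below -50%, luminescence cut by over half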;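 note: luciferase reports HSF-1 transcriptional activity via heat shock element; 0% = median of DMSO wells and -100% = zero luminescence signal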
HSP90 inh – HSP90 inhibitors, primary screen, cell lysate, luminescence; Heat shock protein HSP 90 (rabbit reticulocyte lysate; luciferase refolding); Rabbit reticulocyte lysate, luciferase refolding luminescence, 3 h; 290,000 tested, 0.91% active; inhibition, % at 5.6 µM;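 active = inhibition above the screen-wide mean plus 3 SD, computed separately per campaign, cut at about 16% in these data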;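 note: 0% = DMSO wells and 100% = 60 µM geldanamycin wells; inhibitors lower the luminescence because luciferase stays unfolded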
TWEAK Fn14 block – inhibitors of TWEAK-Fn14 signaling, primary screen, luciferase reporter cells, uHTS; TWEAK-stimulated Fn14 reporter cells, luciferase luminescence, 8 h; inhibition, % at 10 µM; 360,000 tested, 2% active; in the data active = inhibition above about 50%
TROY signal inh – inhibitors of TROY-driven NF-kB signaling, primary screen, Q293 LMP1-TROYcd cells, NF-kB luciferase, uHTS. 360,000 tested, 0.98% active. AID 1347056, 2019. Q293 LMP1-TROYcd NF-kB luciferase reporter, 4 h. inhibition, % at 10 µM;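 active = compounds whose plate-normalised and pattern-corrected inhibition of the luciferase reporter signal at the single screening dose is 50% or more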
Active calls of the source: *; ? = inconclusive; . = not tested or not shown. An excerpt weighted towards active compounds, which were near 4.7% of everything screened.

SMILES	EBV LMP1 NFkB	HSF1 activator	HSF1 inhib	HSP90 inh	TWEAK Fn14 block	TROY signal inh
O=C1CC2(CCOCC2)Oc2ccc3ccccc3c21	-1	-12	-1	.	6	-17
O=S(=O)(O)c1cc(O)c2cc(Nc3ccccc3)ccc2c1	-2	.	.	.	15	1
O=C(O)c1cc(OCc2ccccc2)cc(OCc2ccccc2)c1	0	-8	-4	-3	8	5
O=C(COC(=O)C1=COCCO1)Nc1cccc(Oc2ccccc2)c1	-8	0	1	8	-10	6
Cc1cc(C)c2ccc(N)nc2c1O	2	24	7	-2	69*	9
O=C(CCC(=O)OCCOc1ccccc1)OCCOc1ccccc1	.	.	.	.	-7	3
O=C(/C=C/c1ccccc1)c1cc(Br)ccc(=O)c1O	9	91*	72	0	2	-15
CCCCNS(=O)(=O)c1ccc2nc(SCC(=O)Nc3sccc3C#N)[nH]c2c1	15	-9	0	0	-6	71*
O=C(NCc1ccco1)C1CC(=O)N(c2cccc(Cl)c2)C1 (stereo not given)	65*	11	6	0	8	-11
COc1ccc(CCNC(=O)CN(c2ccc(OC)c(OC)c2)S(C)(=O)=O)cc1OC	-2	-73	-66*	3	5	11
Nc1ccn([C@@H]2O[C@H](CO)[C@@H](O)[C@@H]2O)c(=O)n1	53*	-19	-6	-2	-25	3
COc1ccccc1NC(=O)CCNC(=O)C1CCN(S(=O)(=O)c2ccccc2)CC1	4	.	.	.	5	-12
Brc1ccc(CSc2nnc(-c3ccccn3)n2Cc2ccco2)cc1	18	145*	105	2	19	20
COc1ccc(C2CC(c3ccc4ccccc4c3OC(C)=O)=NN2C(C)=O)cc1 (stereo not given)	-41	94*	56	6	-8	-16
O=C(Nc1cccc(O)c1)c1ccc(S(=O)(=O)N2CCCCCC2)cc1	-5	75*	36	-2	-14	-42
Cc1ccc(-c2nnc(CSc3nc(C(C)C)nc4sc(C)c(C)c34)o2)cc1	6	-1	-4	0	83*	.
CCc1ccc(-c2nc(CS(=O)CC(=O)NCc3ccco3)c(C)o2)cc1 (stereo not given)	17	-54	-48	1	76*	44
O=C(CSc1nccn1Cc1ccco1)Nc1ccc(F)cc1	-9	11	-1	-2	-18	-23
COc1ccc(CCNC(=O)Nc2cccc([N+](=O)[O-])c2)cc1	0	-2	2	5	-1	2
CN=c1scc(-c2cccs2)n1/N=C/c1ccccc1O	85*	-91	-90*	78*	108*	88*
Cc1cc(=O)[nH]c(NC(=O)Cc2ccccc2)n1	3	.	.	.	1	-8
O=C(c1ccc([N+](=O)[O-])s1)N1CCN(c2cccc(Cl)c2)CC1	-8	-59	-52*	7	4	7
O=C(NC1CC1)c1ccc2nc([C@@H]3O[C@H](CO)[C@H](O)[C@H](O)[C@H]3O)[nH]c2c1	.	.	.	.	21	-14
CC(C)C[C@H]1CN([C@@H](Cc2ccc(O)cc2)CN2CCCC2CN2C(=S)NC[C@@H]2Cc2ccccc2)C(=S)N1CC1CCCCC1 (stereo not given in full)	.	.	.	.	15	10
CN(C)CCN1C(=O)c2oc3ccccc3c(=O)c2C1c1ccc(F)cc1 (stereo not given)	1	19	6	1	2	-18
SMILES	EBV LMP1 NFkB	HSF1 activator	HSF1 inhib	HSP90 inh	TWEAK Fn14 block	TROY signal inh
O=C1[C@H]2[C@@H](c3ccc(C(F)(F)F)cc3)N[C@]3(CCCN(Cc4ccc(F)cc4)C3=O)[C@H]2C(=O)N1Cc1ccccc1	-13	.	.	.	95*	-3
Cc1ccc(O)c(NC(=O)CCC2CCCCC2)c1	-8	151*	78	0	-37	-45
COc1ccc(CCC(=O)O)c(C(CC(=O)O)C(=O)O)c1OS(=O)(=O)c1ccc(C)cc1 (stereo not given)	-4	.	.	.	23	0
Cc1nc([N+](=O)[O-])c(Br)n1CC(=O)c1ccccc1	-3	13	8	3	37	20
CC1(C(=O)Nc2cnc3ccccc3c2)CCN1Cc1ccccc1Cl (stereo not given)	.	.	.	.	4	29
COC(=O)CSc1nc2cc(C)ccc2cc1C#N	-32	65*	38	-4	2	-45
CC(C)CNC(=O)COC(=O)C1c2ccccc2Oc2ccccc21	66*	21	4	-4	1	2
O=C(Nc1nccs1)c1cccc2ccccc12	2	8	2	-6	7	-8
CC(=O)Nc1ccc(S(=O)(=O)NC2=C(N3CCN(c4ccc(F)cc4)CC3)C(=O)c3ccccc3C2=O)cc1	12	75*	61	4	29	-4
COc1ccc(N2C(=O)c3ccccc3NC2c2ccc(OC)c(Cn3cc([N+](=O)[O-])cn3)c2)cc1 (stereo not given)	-10	-75	-68*	1	-20	-70
CCOc1ccc(Nc2nc3ccccc3n2C)cc1	-29	72*	30	.	-48	-32
CCOCCOC(=O)C1=C(C)N(C)C(=O)NC1c1ccccc1Cl (stereo not given)	3	-21	-5	-4	53*	.
NNc1nc2c(-c3ccc(Cl)cc3)nnn2c2ccccc12	-19	73*	43	-3	-22	-38
CCCCCCc1cc2cc(S(=O)(=O)c3ccc(F)c(Cl)c3)c(=O)oc2cc1O	0	-41	?	4	54*	58*
[O-][n+]1cc(Cl)cc(Cl)c1	.	.	.	.	-1	-15
Oc1c(CN2CCc3ccccc3C2)cc(Cl)c2cccnc12	85*	-46	-36	2	6	11
O=C(c1ccc(Cl)nc1)N1CCc2ccccc2C1	-4	-13	0	3	79*	.
COc1ccc(NC(=O)CSc2cc(C)nc3c(-c4ccccc4)cnn23)cc1	-1	-2	4	1	22	56*
N#Cc1ccc(C(=O)N2CCCCC2c2cc(C(=O)Nc3ccc4c(c3)OCO4)no2)cc1 (stereo not given)	.	.	.	.	13	6
FC(F)(F)c1ccccc1-n1c(-c2cnccn2)n[nH]c1=S	3	-1	-4	7	84*	65*
